Most compounds without a hit are left out; they make up all but 19% or so of the library.
TDP1 cell CPT: qHTS for Inhibitors of human tyrosyl-DNA phosphodiesterase 1 (TDP1): qHTS in cells in presence of CPT; hit rate 12% among 420,000; AID 686979, 2013; Potency, µM (doses to about 46.2 µM), for the others: at the top dose activity change, negative = growth inhibition, actives largely listed as inhibitors; chicken DT40 Tdp1-/-;hTDP1 cells + 20 nM CPT, ATP luminescence, 48 h; also: potency is read from the fitted curve at half-maximal effect; % is scaled to controls: 0 for no effect and ±100 for the full control effect; nearly all actives have a fitted effect of over 55% in size
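Chicken DT40 Tdp1-/- cells stably complemented with human TDP1 were seeded at 400 cells/well in medium containing 20 nM camptothecin, exposed to pin-transferred compounds, and grown at 37 °C for at least 48 hr. Viability was read as ATP luminescence.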
DT40 TDP1 no CPT: qHTS for Inhibitors of human tyrosyl-DNA phosphodiesterase 1 (TDP1): qHTS in cells in absence of CPT. Potency, µM (titrated, usually from 46.2 µM), inactives show at the highest dose activity change, negative = growth inhibition, actives largely listed as inhibitors. DT40 Tdp1-/- hTDP1 cells, no CPT, ATP luminescence, 48 h. hit rate 15% among 420,000. AID 686978, 2013; also: potency is read from the fitted curve at half-maximal effect; % is scaled to controls: 0 for no effect and ±100 for the full control effect; nearly all actives have a fitted effect of over 55% in size
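Chicken DT40 Tdp1-/- cells complemented with human TDP1, screened without camptothecin (DMSO vehicle only), 400 cells/well. Compounds pin-transferred, cells incubated at 37 °C for at least 48 hr. Growth read as ATP-dependent luminescence (CellTiter-Glo, 30 min at RT).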
TGFb inhibitor: qHTS for Inhibitors of TGF-b; HepG2 CAGA-GFP TGF-b/SMAD3 reporter, GFP fluorescence, 18 h; TGF-beta stimulated, 500 pg/mL final; Potency, µM (top dose mostly 46.1 µM), without a hit: at the highest dose activity, negative = inhibition, usual class: inhibitors; hit rate 1.2% among 410,000; AID 588855, 2011; also: potency is read from the fitted curve at half-maximal effect; % is scaled to controls: 0 for no effect and ±100 for the full control effect; nearly all actives have a fitted effect of over 65% in size
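TGF-beta reporter screen: HEPG2 CAGA-GFP, 1% FBS, 500 pg/mL TGF-beta final, 18 h; per-cell GFP summed per well; curves fitted and categorized by class.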
HepG2 tox: qHTS for Inhibitors of TGF-b: Cytotox Counterscreen; HepG2 CAGA-GFP viability, ATP luminescence, 18 h; hit rate 0.76% among 410,000; Potency, µM (titrated, usually from 46.1 µM), without a hit: top-dose activity change, negative = cytotoxicity, most hits filed as cytotoxic; also: potency is read from the fitted curve at half-maximal effect
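HepG2 CAGA-GFP cells (1000/well, DMEM with 1% FBS) received compound, then TGF-beta at 500 pg/mL final, and were incubated 18 hours at 37 degrees C. Viability was read by CellTiter-Glo luminescence. Media-only wells were set as complete cell-killing and DMSO as no toxicity.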
IL-1B inflam inh: qHTS for Inhibitors of Inflammasome Signaling: IL-1-beta AlphaLISA Primary Screen. THP-1 LPS/ATP IL-1B secretion, AlphaLISA, 16 h; hits give low values. activity change, % at 57.5 µM. hit rate 4.7% among 360,000; in the data active = activity change below about -50%; inconclusive = mostly about -30% to -49%; also: % is scaled to controls: 0 for no effect and ±100 for the full control effect
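Secreted IL-1B measured by AlphaLISA bead assay after 16 h compound exposure of THP-1 cells; compounds (final up to 57.5 uM) added 1 h before LPS (250 ng/mL) and ATP (1.25 mM) stimulation; lower signal means less secretion.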
TDP1 block: qHTS Assay for Inhibitors of Tyrosyl-DNA Phosphodiesterase (TDP1) | Tyrosyl-DNA phosphodiesterase 1 (Homo sapiens), Q9NUW8 | recombinant TDP1, AlphaScreen DNA substrate cleavage | Potency, µM (titrated, usually from 130 µM), inactives show at the top dose activity change, negative = inhibition, usual class: inhibitors | hit rate 0.28% among 350,000 | AID 485290, 2010; also: potency is read from the fitted curve at half-maximal effect; % is scaled to controls: 0 for no effect and ±100 for the full control effect; nearly all actives have a fitted effect of over 40% in size
Target sequence (Q9NUW8 whole entry, looked up): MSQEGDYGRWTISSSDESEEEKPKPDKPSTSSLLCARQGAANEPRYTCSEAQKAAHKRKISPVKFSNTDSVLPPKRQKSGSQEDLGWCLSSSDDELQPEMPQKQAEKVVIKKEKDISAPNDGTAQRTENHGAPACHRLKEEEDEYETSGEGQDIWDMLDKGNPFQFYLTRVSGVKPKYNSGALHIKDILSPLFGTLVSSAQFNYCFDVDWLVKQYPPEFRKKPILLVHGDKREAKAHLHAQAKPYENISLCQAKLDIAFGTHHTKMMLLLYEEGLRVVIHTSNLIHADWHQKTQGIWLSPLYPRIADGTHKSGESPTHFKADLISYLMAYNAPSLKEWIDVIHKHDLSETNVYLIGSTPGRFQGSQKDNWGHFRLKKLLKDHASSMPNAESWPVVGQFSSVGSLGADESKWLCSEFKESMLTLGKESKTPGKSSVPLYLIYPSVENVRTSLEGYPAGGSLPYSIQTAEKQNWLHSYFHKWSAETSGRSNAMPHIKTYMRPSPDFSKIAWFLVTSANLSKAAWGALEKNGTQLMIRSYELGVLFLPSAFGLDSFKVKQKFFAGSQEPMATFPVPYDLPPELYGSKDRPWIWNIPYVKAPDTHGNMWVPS
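Signal: AlphaScreen proximity between streptavidin donor and anti-FITC acceptor beads on intact substrate. Reaction: Tdp1 1 nM, substrate 15 nM final, 5 min RT after 15 min compound preincubation.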
* = called active by the depositor; ? = inconclusive; nt = no result shown; [ ] = dose if it differs, or a comment. Unless noted, calls follow the shape of the dose curve; as a rule, active = well fitted curve in the direction sought with a large enough effect; inconclusive = small, poorly fitted or top-dose-only effect, or another doubt; inactive = no such curve, though single readings can be large; an effect the other way counts as inactive or inconclusive.

SMILES | TDP1 cell CPT | DT40 TDP1 no CPT | TGFb inhibitor | HepG2 tox | IL-1B inflam inh | TDP1 block
Cc1cccc(Oc2nc(CN3CCOCC3)nc3sc4c(c23)CCCC4)c1 | ? | ? | 0% | -19% | ? | 8%
Cc1ccc(NC(=O)CSc2ccccc2)cc1S(=O)(=O)N1CCCCC1 | 15µM* | ? | ? | -2% | -26 | 0%
CCOc1ccc(OCCN2CCCCC2)cc1 | -26% | -15% | ? | 1% | 0 | -9%
CCCNC(=O)C1CCN(S(=O)(=O)c2ccc(-c3nn[nH]n3)cc2)CC1 | 12µM* | 0.01µM* | 13% | -8% | 14 | 6%
Cc1ccc(S(=O)(=O)NC(=O)COc2ccccc2C)c(C)c1 | 6% | 2% | -19% | -1% | 1 | 4%
Cc1nc2cc(NC(=O)[C@@H]3C[C@@H](Sc4ccccn4)CN3Cc3ccc4c(c3)OCCO4)ccc2s1 | 8%[9.04 µM] | -9% | nt | nt | nt | nt
COc1ccc(C(=O)OCC(=O)N(C)C2CCS(=O)(=O)C2)cc1Br (centres undefined) | -1% | 19% | -1% | -12% | -8 | -5%
CCOc1cc(NC(=O)c2ccccn2)c(OCC)cc1NC(=O)c1cccc(C)c1 | 4.1µM* | 1.8µM* | -24% | -15% | -2 | -2%
CC(C)Cn1nnnc1S(=O)(=O)Cc1ccccc1 | nt | nt | nt | nt | nt | 6%
O=C(COC(=O)c1ccccc1C(=O)c1ccc(Cl)cc1)NCc1ccccc1 | ? | 18µM* | ? | -20% | -69* | 0%
Cc1ccccc1C(=O)NNC(=O)CCCCC(=O)NNC(=O)c1ccccc1C | 7% | 3% | 2% | 2% | 12 | nt
COC(=O)c1ccc(-c2ccc(/C=N/NC(=O)Cc3nnc(N)s3)o2)cc1 | 1% | ? | 0% | -8% | -86* | nt
CCOC(=O)c1ccccc1NC(=O)c1cc2c(s1)-c1c(C)cccc1OC2 | 10% | -9% | -6% | 5% | nt | -1%
COc1ccc(F)cc1C(=O)C1CCCN(Cc2cccn2-c2cccnc2)C1 (centres undefined) | ? | 21µM* | ? | -30% | 12 | 2%
c1ccc2c(-c3cnc4cccnn34)cncc2c1 | ? | -28% | 9% | -5% | -19 | nt
O=C(CNC(=O)c1ccco1)N=Nc1c(O)n(CCc2ccccc2)c2ccccc12 | 5.2µM* | 3.7µM* | ? | -1% | 128 | nt
O=C(NCc1ccccc1)C(c1cccc2ccccc12)n1c(=O)c(-c2ccccc2)nc2ccccc21 (centres undefined) | 13µM* | ? | nt | nt | -4 | nt
S=C(Nc1ccc(Cl)cc1)c1nc2ccccc2[nH]1 | ? | ? | ? | -49% | -3 | 11%
CC(C)[C@H]1C(=O)Nc2ccccc2N1C(=O)N[C@@H](Cc1ccccc1)C(=O)N[C@H](C(=O)O)c1ccccc1 | 8% | -8% | 14% | 7% | 23 | nt
COc1ccc(NC(=O)c2c(C)oc3ccc(O)c(CN4CCC(C)CC4)c23)cc1 | 10µM* | 15µM* | -6% | -35% | nt | -1%
O=C(O)CC1(CC(=O)N2CCOCC2)CCCC1 | 13% | 5% | -9% | -15% | 8 | 1%
COc1ccc(OC)c(-c2nnc3n(CCc4ccccc4)c(=O)c4ccccc4n23)c1 | 8.2µM* | 16µM* | 4% | -23% | nt | 9%

High-throughput results from PubChem BioAssay.
